From ChEMBL document CHEMBL3433997, “St. Jude Leishmania screening dataset” (2016)

target: Hexose transporter 1 (Plasmodium falciparum) (UniProt O97467); assay: ST_JUDE_LEISH: Cytotoxicity at 2uM final concentration against transgenic Leishmania Mexicana promastigotes LmPfHT that are glucose transport deficient and complemented with the Plasmodium falciparum hexose transporter. Activity is measured by DNA content using SYBR green in vitro; assay type: functional

SMILES | inhibition [%]
CCc1c(CCNCCCCCCNCc2ccc3c(c2CC)OCO3)ccc(OC)c1OC | 0.77
Clc1ccc2c(NN=Cc3cccs3)ccnc2c1 | 1.3
N#Cc1c(-c2ccccc2)cn2c1[nH]c(=O)c1ccccc12 | 2.37
Nc1ccc(-c2ccc3ccnc(N)c3c2)cn1 | -1.53
OCCN1CCN(C(=S)Nc2ccccc2)CC1 | 3.14
O=C(NCCN1CCOCC1)c1csc(C2CCCN(C(=O)c3ccc(O)c(-c4cc(Cl)cc(Cl)c4)c3)C2)n1 (stereo not given) | 1.79
c1cc(CNc2ncc(-c3ccsc3)c(-c3nccs3)n2)ccn1 | 9.37
COc1ccc(CNC2CCN(C)CC2)cc1-c1ccc(S(=O)(=O)NCCc2ccccn2)c(F)c1 | 2.16
CC(C)c1ccc(CN2CCC(CNC(=O)c3cc(-c4ccccc4F)cs3)C2)cc1 (stereo not given) | 4.88
O=c1cc(NCCC2CC=CCN2Cc2ccc(Cl)c(Cl)c2)[nH]c2ccccc12 (stereo not given) | 0.33
CC(=O)N1N=C(c2ccc(Cl)cc2)Sc2c1nc(-c1ccccc1)n2C(C)=O | 1.84
Cc1cc(NC(c2ccc(Cl)cc2)c2ccc3cccnc3c2O)no1 (stereo not given) | 22.8
OC(CNC1CCCCC1)Cn1c2ccc(Br)cc2c2cc(Br)ccc21 (stereo not given) | 0.28
C#CCNCc1ccc(-c2ccc(-c3nc4cc(C(F)(F)F)ccc4[nH]3)s2)cc1 | -0.12
Cc1nc(C)c(CC(=O)Nc2ccc(-c3ccc(-c4nc5cc(C(F)(F)F)ccc5[nH]4)s3)cc2)s1 | 2.1
O=c1ccc(-c2nc3cc(Cl)c(Cl)cc3n2Cc2ccc(Cl)cc2Cl)c[nH]1 | -0.54
COc1ccc(Nc2nccc(N3CCC(NC(=O)Nc4cccc(OC)c4)C3)n2)cc1 (stereo not given) | 0.74
Cc1sc2nc(CSc3ccccc3)nc(N3CCN(CC(=O)NC4CC4)CC3)c2c1C | -2.01
CCN(Cc1ccc(-c2ccc(C(F)(F)F)cc2)cc1)C(=O)Cn1c(SCc2cccc(F)c2F)cc(=O)c2cc(CN3CCCCC3)ccc21 | 0.7
CCn1c(-c2nonc2N)nc2cnc(Oc3cccc(NC(=O)c4ccc(OCCN(C(C)C)C(C)C)cc4)c3)cc21 | 18.2

SMILES | inhibition [%]
CCN1CCN(c2cc(C)c3cc(NC(=O)c4ccc(Br)o4)ccc3n2)CC1 | 6.62
COc1ccc(CCNCC(O)c2cccc(Br)c2)c(Cl)c1OC (stereo not given) | -1.73
COc1ccc2nccc([C@@H](O)CN3CCC(NCCNc4cccc(F)c4)CC3)c2c1 | 11.1
O=C(Cn1c(CCc2cccc(F)c2F)cc(=O)c2ccccc21)N(CCN1CCCCC1)Cc1ccc(-c2ccc(C(F)(F)F)cc2)cc1 | 5.08
CC(C)(C)Cn1cc(-c2ccc(C(=O)NCCc3ccc(S(C)(=O)=O)cc3)cc2)c(N)n1.CC(C)(C)Cn1ncc(-c2ccc(C(=O)NCCc3ccc(S(C)(=O)=O)cc3)cc2)c1N | 1.16
CN1CCC(NCc2ccc(-c3cccc(S(=O)(=O)NCC4CCCO4)c3)cc2)CC1 (stereo not given) | 3.18
COc1ccc2ccccc2c1C=NN=c1cc(C)[nH]c2cc(C(F)(F)F)ccc12 | 8.24
O=C(/C=C/c1ccc(Cl)c(Cl)c1)NC1CCN(Cc2ccc(O)cc2)CC1 | 0.53
NS(=O)(=O)c1cccc(Nc2nccc(-c3c(-c4cccc(NC(=O)c5c(F)cccc5F)c4)nn4ccccc34)n2)c1 | 7.67
CCN(CC)CCCN1CCN(C(=O)c2cccc(-c3noc(C(F)(F)F)n3)c2)CC1 | 4.63
Cc1cccc2nc(-c3cccc(-c4ccc(CNCc5cccc(N)c5)cc4)c3)[nH]c12 | -1.49
CNC(=O)c1cnc(Nc2ccc(N3CCN(C)CC3)c(C)c2)nc1NC | -3.69
CCOCCCn1c(=N)c(C(=O)NCc2ccc(F)cc2)cc2c(=O)n3cccc(C)c3nc21 | 10.1
Cc1cccn2c(=O)c3cc(C(=O)NCCc4ccccc4)c(=N)n(CCCOC(C)C)c3nc12 | 6.64
O=C(C=Cc1ccc(F)cc1)NC1CCC(CCN2CCc3ccc(-c4cnccn4)cc3CC2)CC1 (stereo not given) | -0.24
O=S(=O)(c1ccc2cc[nH]c2c1)N1CCC[C@@H]1CCN1CCC(c2c[nH]c3cnccc23)CC1 | 2.78
ON=C(c1nc2ccccc2[nH]1)c1nc2ccccc2[nH]1 | -0.51
COc1cccc2cc(C(=O)N[C@@H](CC(C)C)C(=O)N[C@H](C=NN3CCOC3=O)Cc3ccccc3)oc12 | 0.23
N#Cc1ccc(N/C(=N\c2ccccc2Cl)NC2CCN(Cc3ccccc3)CC2)c(O)c1 | 2.49
O=C(Nc1cccc(N2CCC(NCc3cccnc3)CC2)c1)c1cccc(C(F)(F)F)c1 | 1

target: Glucose transporter (Leishmania mexicana) (UniProt O61059); assay: ST_JUDE_LEISH: Cytotoxicity at 2uM final concentration against transgenic Leishmania Mexicana promastigotes LmGT2 that are glucose transport deficient and complemented with the L. Mexicana glucose transporter 2. Activity is measured by DNA content using SYBR green in vitro; assay type: functional

SMILES | inhibition [%]
CCc1c(CCNCCCCCCNCc2ccc3c(c2CC)OCO3)ccc(OC)c1OC | 4.01
Clc1ccc2c(NN=Cc3cccs3)ccnc2c1 | 2.8
N#Cc1c(-c2ccccc2)cn2c1[nH]c(=O)c1ccccc12 | 1.89
Nc1ccc(-c2ccc3ccnc(N)c3c2)cn1 | 2.84
OCCN1CCN(C(=S)Nc2ccccc2)CC1 | 3.02
O=C(NCCN1CCOCC1)c1csc(C2CCCN(C(=O)c3ccc(O)c(-c4cc(Cl)cc(Cl)c4)c3)C2)n1 (stereo not given) | 1.85
c1cc(CNc2ncc(-c3ccsc3)c(-c3nccs3)n2)ccn1 | 6.45
COc1ccc(CNC2CCN(C)CC2)cc1-c1ccc(S(=O)(=O)NCCc2ccccn2)c(F)c1 | 4.77
CC(C)c1ccc(CN2CCC(CNC(=O)c3cc(-c4ccccc4F)cs3)C2)cc1 (stereo not given) | 8.4
O=c1cc(NCCC2CC=CCN2Cc2ccc(Cl)c(Cl)c2)[nH]c2ccccc12 (stereo not given) | -0.25
CC(=O)N1N=C(c2ccc(Cl)cc2)Sc2c1nc(-c1ccccc1)n2C(C)=O | 2.48
Cc1cc(NC(c2ccc(Cl)cc2)c2ccc3cccnc3c2O)no1 (stereo not given) | 6.2
OC(CNC1CCCCC1)Cn1c2ccc(Br)cc2c2cc(Br)ccc21 (stereo not given) | 0.64
C#CCNCc1ccc(-c2ccc(-c3nc4cc(C(F)(F)F)ccc4[nH]3)s2)cc1 | -1.09
Cc1nc(C)c(CC(=O)Nc2ccc(-c3ccc(-c4nc5cc(C(F)(F)F)ccc5[nH]4)s3)cc2)s1 | -0.02
O=c1ccc(-c2nc3cc(Cl)c(Cl)cc3n2Cc2ccc(Cl)cc2Cl)c[nH]1 | -0.93
COc1ccc(Nc2nccc(N3CCC(NC(=O)Nc4cccc(OC)c4)C3)n2)cc1 (stereo not given) | 0.51
Cc1sc2nc(CSc3ccccc3)nc(N3CCN(CC(=O)NC4CC4)CC3)c2c1C | -1.85
CCN(Cc1ccc(-c2ccc(C(F)(F)F)cc2)cc1)C(=O)Cn1c(SCc2cccc(F)c2F)cc(=O)c2cc(CN3CCCCC3)ccc21 | 5.02
CCn1c(-c2nonc2N)nc2cnc(Oc3cccc(NC(=O)c4ccc(OCCN(C(C)C)C(C)C)cc4)c3)cc21 | 5.45

SMILES | inhibition [%]
CCN1CCN(c2cc(C)c3cc(NC(=O)c4ccc(Br)o4)ccc3n2)CC1 | 8.17
COc1ccc(CCNCC(O)c2cccc(Br)c2)c(Cl)c1OC (stereo not given) | -3.62
COc1ccc2nccc([C@@H](O)CN3CCC(NCCNc4cccc(F)c4)CC3)c2c1 | 0.95
O=C(Cn1c(CCc2cccc(F)c2F)cc(=O)c2ccccc21)N(CCN1CCCCC1)Cc1ccc(-c2ccc(C(F)(F)F)cc2)cc1 | 3.76
CC(C)(C)Cn1cc(-c2ccc(C(=O)NCCc3ccc(S(C)(=O)=O)cc3)cc2)c(N)n1.CC(C)(C)Cn1ncc(-c2ccc(C(=O)NCCc3ccc(S(C)(=O)=O)cc3)cc2)c1N | 2.93
CN1CCC(NCc2ccc(-c3cccc(S(=O)(=O)NCC4CCCO4)c3)cc2)CC1 (stereo not given) | 6.61
COc1ccc2ccccc2c1C=NN=c1cc(C)[nH]c2cc(C(F)(F)F)ccc12 | 6.68
O=C(/C=C/c1ccc(Cl)c(Cl)c1)NC1CCN(Cc2ccc(O)cc2)CC1 | -3.54
NS(=O)(=O)c1cccc(Nc2nccc(-c3c(-c4cccc(NC(=O)c5c(F)cccc5F)c4)nn4ccccc34)n2)c1 | 1.61
CCN(CC)CCCN1CCN(C(=O)c2cccc(-c3noc(C(F)(F)F)n3)c2)CC1 | 4
Cc1cccc2nc(-c3cccc(-c4ccc(CNCc5cccc(N)c5)cc4)c3)[nH]c12 | -2.56
CNC(=O)c1cnc(Nc2ccc(N3CCN(C)CC3)c(C)c2)nc1NC | 3.79
CCOCCCn1c(=N)c(C(=O)NCc2ccc(F)cc2)cc2c(=O)n3cccc(C)c3nc21 | -1.34
Cc1cccn2c(=O)c3cc(C(=O)NCCc4ccccc4)c(=N)n(CCCOC(C)C)c3nc12 | 2.98
O=C(C=Cc1ccc(F)cc1)NC1CCC(CCN2CCc3ccc(-c4cnccn4)cc3CC2)CC1 (stereo not given) | 1.49
O=S(=O)(c1ccc2cc[nH]c2c1)N1CCC[C@@H]1CCN1CCC(c2c[nH]c3cnccc23)CC1 | 2.1
ON=C(c1nc2ccccc2[nH]1)c1nc2ccccc2[nH]1 | 0.76
COc1cccc2cc(C(=O)N[C@@H](CC(C)C)C(=O)N[C@H](C=NN3CCOC3=O)Cc3ccccc3)oc12 | -0.91
N#Cc1ccc(N/C(=N\c2ccccc2Cl)NC2CCN(Cc3ccccc3)CC2)c(O)c1 | 0.29
O=C(Nc1cccc(N2CCC(NCc3cccnc3)CC2)c1)c1cccc(C(F)(F)F)c1 | -0.6
